# From PubChem BioAssay (NCI)
# This is part of a sample that, as a whole, favours compounds with a hit. Of some 79,000 tested, about 15% had one in any assay. A number with no mark means an inactive call. Calls of active or inactive are those of the source. Cut-off read from the data, not from the text of the source: active = growth inhibition above about 70%; inactive = the rest.
# Legend:
# [1] = NCI Yeast Anticancer Drug Screen. Data for the rad50 strain (AID 155);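 note: 0% = growth of vehicle-only cultures of the same strain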; conditions: S. cerevisiae rad50 strain growth inhibition, active compounds read high
# Procedure, shortened: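 A DNA repair-deficient yeast mutant serves as the test organism; compound-induced growth inhibition is calculated against vehicle-treated cells.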
# [2] = NCI Yeast Anticancer Drug Screen. Data for the mec2-1 strain (AID 157); conditions: S. cerevisiae mec2-1 strain, active compounds read high
# Procedure, shortened: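 Vehicle-treated cultures served as reference for growth inhibition of compound-exposed mec2-1 yeast.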
# [3] = NCI Yeast Anticancer Drug Screen. Data for the sgs1 mgt1 strain (AID 161);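 note: 0% = growth of cultures given vehicle only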; conditions: S. cerevisiae sgs1 mgt1 strain, active compounds read high
# Procedure, shortened: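 Mutant yeast exposed to compound; growth scored against vehicle-only wells.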
# [4] = NCI Yeast Anticancer Drug Screen. Data for the cln2 rad14 strain (AID 165);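 note: 0% = growth equal to vehicle treated cultures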; conditions: S. cerevisiae cln2 rad14 strain, active compounds read high
# Procedure, shortened: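 Each compound was tested on cln2 rad14 yeast. Inhibition of growth was calculated against vehicle-exposed controls.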
# [5] = NCI Yeast Anticancer Drug Screen. Data for the bub3 strain (AID 167); conditions: S. cerevisiae bub3 mutant strain, active compounds read high
# Procedure, shortened: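 Inhibition values come from growth of compound-treated mutant yeast normalised to vehicle-treated controls.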
# [6] = NCI Yeast Anticancer Drug Screen. Data for the mlh1 rad18 strain (AID 175); conditions: S. cerevisiae mlh1 rad18 strain growth inhibition, active compounds read high
# Procedure, shortened: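 Vehicle-treated cultures served as the reference for growth inhibition in a yeast strain carrying DNA damage repair alterations exposed to each compound.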
# [7] = at 5.0 µM (retest, dose inferred, filed as 0.5)
# [8] = at 50.0 µM (retest, dose inferred, filed as 5.0)
SMILES,"growth inhibition [1, 7]","growth inhibition [1, 8]",growth inhibition ([1]; at 50.0 µM),"growth inhibition [2, 7]","growth inhibition [2, 8]",growth inhibition ([2]; at 50.0 µM),"growth inhibition [3, 7]","growth inhibition [3, 8]",growth inhibition ([3]; at 50.0 µM),"growth inhibition [4, 7]","growth inhibition [4, 8]",growth inhibition ([4]; at 50.0 µM),"growth inhibition [5, 7]","growth inhibition [5, 8]",growth inhibition ([5]; at 50.0 µM),"growth inhibition [6, 7]","growth inhibition [6, 8]",growth inhibition ([6]; at 50.0 µM)
CC(=O)OC1CCC2(C)C(CCC3C2CCC2(C)C4CCC32OC(=O)C4CC(=O)O)C1 (configuration not stated),3%,36%,86.6% (active),-32%,48%,89.5% (active),-12%,13%,89.5% (active),7%,49%,90.5% (active),-2%,49%,73% (active),10%,65%,93.5% (active)
Cc1ccccc1N=NC(C(=O)c1ccccc1)C(=O)c1ccccc1,7%,94% (active),93.2% (active),-14%,96% (active),94% (active),15%,93% (active),92.2% (active),3%,95% (active),90% (active),5%,97% (active),92.8% (active),-8%,97% (active),91.8% (active)
CCN(CC)CCCCCCNc1cc(C)cc2cccnc12,7%,59%,65.9%,7%,61%,19.9%,20%,81% (active),74% (active),9%,52%,72.8% (active),14%,76% (active),18.9%,10%,74% (active),59.6%
S=c1n(-c2ccc(Cl)cc2)c2nc3ccccc3nc(/c2=N\Nc2cc(Cl)ccc2Cl)n1-c1ccc(Br)cc1,2%,16%,50.3%,-9%,-12%,84.5% (active),0%,9%,78% (active),-6%,-24%,76% (active),-6%,15%,85.1% (active),1%,4%,68%
O=C1C(Cl)=C(c2ccccc2)C1Cl (configuration not stated),97% (active),100% (active),99.2% (active),98% (active),99% (active),99.5% (active),99% (active),100% (active),99.7% (active),98% (active),99% (active),99.5% (active),96% (active),99% (active),99.5% (active),99% (active),99% (active),99.2% (active)
C[Si](C)(CCC(=O)O)O[Si](C)(C)CCC(=O)O,-6%,91% (active),99.5% (active),-4%,92% (active),99.7% (active),-6%,91% (active),99.5% (active),-1%,59%,98.2% (active),-9%,99% (active),99.5% (active),-1%,68%,99.2% (active)
CCCCCC1OC(CCCCC)OC(CCCCC)O1 (configuration not stated),-10%,33%,10.2%,13%,-19%,6.6%,0%,7%,16.3%,4%,3%,8.25%,-12%,20%,-13.9%,-8%,-3%,11.7%
Cc1ccc(OC/C=C/c2cccc(C#N)c2)cc1,-3%,2%,-0.45%,3%,-2%,11.2%,0%,18%,-2.05%,-6%,-11%,44%,0%,12%,-0.9%,-5%,-1%,43.5%
Cc1cc2nc3ccc(N)cc3oc-2cc1=[N+](C)C,6%,95% (active),95.6% (active),14%,96% (active),92.8% (active),-9%,91% (active),74% (active),-12%,93% (active),81.5% (active),-8%,94% (active),78.2% (active),7%,92% (active),3.8%
